# In PubChem BioAssay AID1159580 (chemical genetic matrix, 2015):
# Out of some 5,500 compounds screened, about 2,000 (36%) were called active. About 18% were inconclusive and are not listed. The list shows a part of the results. Values without a mark were called inactive. Rule as the data show it: active = normalized growth mostly below about 0.91 (no sharp cut-off); inconclusive = no clear call, values can overlap the other calls; inactive = mostly above about 0.92.
# Assay: chemical genetic growth profiling, strain panel (AID 1159580);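 also: tested at 20 µM; growth read once vehicle control cultures reached saturation at 30 °C; 1 = growth at the plate median or of vehicle wells; lower values mean less growth of the strain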
# Conditions: S. cerevisiae deletion strains, growth OD
compound,measurement,setting,value
C[N+](C)(CCCCCC[N+](C)(C)CCCN1C(=O)c2cccc3cccc(c23)C1=O)CCCN1C(=O)c2cccc3cccc(c23)C1=O,normalized growth,"locus YAL040C, strain CLN3, hits give low values",0.984
same,normalized growth,"locus YCL061C, strain MRC1 (second series), hits give low values",1
same,normalized growth,"locus YDR150W, strain NUM1, hits give low values",1
same,normalized growth,"locus YDR363W, strain ESC2, hits give low values",0.986
same,normalized growth,"locus YER002W, strain NOP16, hits give low values",1.01
same,normalized growth,"locus YGR229C, strain SMI1, hits give low values",1
same,normalized growth,"locus YMR307W, strain GAS1, hits give low values",0.981
same,normalized growth,"locus YNL128W, strain TEP1, hits give low values",0.995
same,normalized growth,"locus YNL153C, strain GIM3, hits give low values",0.955
same,normalized growth,"locus YNL175C, strain NOP13, hits give low values",1.01
same,normalized growth,"locus YNL197C, strain WHI3, hits give low values",1.01
same,normalized growth,"locus YNL224C, strain SQS1, hits give low values",1
same,normalized growth,"locus YOR083W, strain WHI5 (second series), hits give low values",1.01
same,normalized growth,"locus YPL055C, strain LGE1, hits give low values",0.963
same,normalized growth,"locus YPL241C, strain CIN2, hits give low values",0.99
CC(C)(CCC(C)(C)N1C(=O)c2cccc3cccc(c23)C1=O)N1C(=O)c2cccc3cccc(c23)C1=O,normalized growth,"locus YAR019C, strain CDC15, hits give low values",0.0987 (active)
same,normalized growth,"locus YBL105C, strain PKC1, hits give low values",0.0855 (active)
same,normalized growth,"locus YBR135W, strain CKS1, hits give low values",0.0899 (active)
same,normalized growth,"locus YBR136W, strain MEC1, hits give low values",0.107 (active)
same,normalized growth,"locus YBR160W, strain CDC28, hits give low values",0.0904 (active)
same,normalized growth,"locus YDL017W, strain CDC7, hits give low values",0.0866 (active)
same,normalized growth,"locus YDL028C, strain MPS1, hits give low values",0.0947 (active)
same,normalized growth,"locus YDL101C, strain DUN1, hits give low values",0.628 (active)
same,normalized growth,"locus YDL108W, strain KIN28, hits give low values",0.13 (active)
same,normalized growth,"locus YDL132W, strain cdc53, hits give low values",0.971
same,normalized growth,"locus YDL214C, strain PRR2, hits give low values",0.0867 (active)
same,normalized growth,"locus YDR052C, strain DBF4, hits give low values",0.308 (active)
same,normalized growth,"locus YDR054C, strain cdc34, hits give low values",0.227 (active)
same,normalized growth,"locus YDR226W, strain ADK1, hits give low values",0.509 (active)
same,normalized growth,"locus YDR477W, strain SNF1, hits give low values",0.0979 (active)
same,normalized growth,"locus YER123W, strain YCK3, hits give low values",0.103 (active)
same,normalized growth,"locus YER133W, strain GLC7, hits give low values",0.0935 (active)
same,normalized growth,"locus YFL029C, strain CAK1, hits give low values",0.0982 (active)
same,normalized growth,"locus YFR003C, strain YPI1, hits give low values",0.0904 (active)
same,normalized growth,"locus YFR019W, strain FAB1, hits give low values",0.0894 (active)
same,normalized growth,"locus YGR040W, strain KSS1, hits give low values",0.1 (active)
same,normalized growth,"locus YGR052W, strain FMP48, hits give low values",0.133 (active)
same,normalized growth,"locus YGR092W, strain DBF2, hits give low values",0.098 (active)
same,normalized growth,"locus YHR030C, strain SLT2, hits give low values",0.0982 (active)
same,normalized growth,"locus YHR079C, strain IRE1, hits give low values",0.116 (active)
same,normalized growth,"locus YHR082C, strain KSP1, hits give low values",0.129 (active)
same,normalized growth,"locus YHR205W, strain SCH9, hits give low values",0.213 (active)
same,normalized growth,"locus YIL147C, strain SLN1, hits give low values",0.0853 (active)
same,normalized growth,"locus YJL095W, strain BCK1, hits give low values",0.128 (active)
same,normalized growth,"locus YJL128C, strain PBS2, hits give low values",0.472 (active)
same,normalized growth,"locus YJL157C, strain FAR1, hits give low values",0.0837 (active)
same,normalized growth,"locus YJR016C, strain ILV3, hits give low values",0.976
same,normalized growth,"locus YJR066W, strain TOR1 (second series), hits give low values",0.12 (active)
same,normalized growth,"locus YJR066W, strain TOR1, hits give low values",0.123 (active)
same,normalized growth,"locus YKL048C, strain ELM1, hits give low values",0.104 (active)
same,normalized growth,"locus YKL067W, strain YNK1, hits give low values",0.0909 (active)
same,normalized growth,"locus YKL101W, strain HSL1, hits give low values",0.099 (active)
same,normalized growth,"locus YKL193C, strain SDS22, hits give low values",0.0977 (active)
same,normalized growth,"locus YKL203C, strain TOR2, hits give low values",0.116 (active)
same,normalized growth,"locus YLR113W, strain HOG1, hits give low values",0.166 (active)
same,normalized growth,"locus YLR133W, strain CKI1, hits give low values",0.0889 (active)
same,normalized growth,"locus YLR403W, strain SFP1, hits give low values",0.0154 (active)
same,normalized growth,"locus YML070W, strain DAK1, hits give low values",0.0999 (active)
same,normalized growth,"locus YMR001C, strain CDC5, hits give low values",0.0878 (active)
same,normalized growth,"locus YMR205C, strain PFK2 (second series), hits give low values",0.0998 (active)
same,normalized growth,"locus YMR277W, strain FCP1, hits give low values",0.104 (active)
same,normalized growth,"locus YNL006W, strain LST8, hits give low values",0.0921 (active)
same,normalized growth,"locus YNL020C, strain ARK1, hits give low values",0.0878 (active)
same,normalized growth,"locus YNL161W, strain CBK1, hits give low values",0.0843 (active)
same,normalized growth,"locus YNL183C, strain NPR1, hits give low values",0.13 (active)
same,normalized growth,"locus YNL207W, strain RIO2, hits give low values",0.508 (active)
same,normalized growth,"locus YNL222W, strain SSU72, hits give low values",0.095 (active)
same,normalized growth,"locus YNL307C, strain MCK1 (second series), hits give low values",0.0953 (active)
same,normalized growth,"locus YOL078W, strain AVO1, hits give low values",0.093 (active)
same,normalized growth,"locus YOL136C, strain PFK27, hits give low values",0.0923 (active)
same,normalized growth,"locus YOR061W, strain CKA2, hits give low values",0.1 (active)
same,normalized growth,"locus YOR119C, strain RIO1, hits give low values",0.118 (active)
same,normalized growth,"locus YOR231W, strain MKK1, hits give low values",0.13 (active)
same,normalized growth,"locus YOR329C, strain SCD5, hits give low values",0.0829 (active)
same,normalized growth,"locus YPL031C, strain PHO85, hits give low values",0.0976 (active)
same,normalized growth,"locus YPL153C, strain RAD53, hits give low values",0.101 (active)
same,normalized growth,"locus YPL204W, strain HRR25, hits give low values",0.0987 (active)
same,normalized growth,"locus YPL209C, strain IPL1, hits give low values",0.0859 (active)
same,normalized growth,"locus YPL256C, strain CLN2, hits give low values",0.134 (active)
same,normalized growth,"locus YPR025C, strain CCL1, hits give low values",0.0843 (active)
same,normalized growth,"locus YPR111W, strain DBF20, hits give low values",0.92
same,normalized growth,"strain NNK1, hits give low values",0.0956 (active)
same,normalized growth,"strain TSCII, hits give low values",0.0989 (active)
